SARS PLpro yeast = qHTS of Yeast-based Assay for SARS-CoV PLP; S. cerevisiae expressing SARS-CoV PLpro, growth rescue; Potency, µM (doses to about 32.9 µM), for the others: at the highest dose activity, positive = growth rescue, hits mostly activators; 330,000 tested, 0.19% active; AID 485353, 2010; calls by dose curve; also: 0% is about no effect; nearly all actives have a fitted effect of over 55% in size
AMA1-RON2 inh = qHTS for Inhibitors of AMA1-RON; Towards Development of Antimalarial Drug Lead: Primary Screen; AlphaScreen AMA1-biotinylated RON2 peptide binding; Potency, µM (doses to about 58.2 µM), without a hit: at the top dose activity change, negative = inhibition, actives largely listed as inhibitors; 360,000 tested, 0.2% active; AID 720542, 2013;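 also: 0% = vehicle wells and -100% = peptide control; nearly all actives have a fitted effect of over 45% in size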
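AMA1 (3D7) with his tag at 25 nM final met compounds first, then biotinylated RON2 peptide at 25 nM; detection used donor plus acceptor beads, 10 µg/mL apiece, read by AlphaScreen after 30 min at room temperature.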
AmpC inh no detg = qHTS Inhibitors of AmpC Beta-Lactamase (assay without detergent); AmpC nitrocefin hydrolysis, absorbance 480 nm, 0.0001% Triton; Potency, µM (doses to about 57.1 µM), inactives show top-dose activity change, negative = inhibition, most hits filed as inhibitors; 330,000 tested, 0.52% active;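 also: plate controls were no compound for no effect and no enzyme for full effect; nearly all actives have a fitted effect of over 20% in size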
Target sequence (P00811 whole entry, looked up): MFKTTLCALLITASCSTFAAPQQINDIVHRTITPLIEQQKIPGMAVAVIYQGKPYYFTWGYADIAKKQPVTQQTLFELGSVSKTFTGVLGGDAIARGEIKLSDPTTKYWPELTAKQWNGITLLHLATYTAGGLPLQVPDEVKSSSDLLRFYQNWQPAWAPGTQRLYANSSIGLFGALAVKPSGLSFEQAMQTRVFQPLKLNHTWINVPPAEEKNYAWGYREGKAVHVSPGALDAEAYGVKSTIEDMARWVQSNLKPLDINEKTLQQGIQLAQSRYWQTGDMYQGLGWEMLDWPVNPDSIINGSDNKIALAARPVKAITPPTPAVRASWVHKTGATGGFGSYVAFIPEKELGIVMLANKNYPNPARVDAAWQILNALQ
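20 mM phosphate pH 7.0 + 0.01% (detergent screen) or 0.0001% Triton X-100; 5.3 nM AmpC reagent; cpd preinc 15 min RT; nitrocefin (800 uM stock) to start; A480 q20 s × 4 min; Activity was normalised to no-enzyme and no-compound control wells.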
AmpC inh detg = qHTS Inhibitors of AmpC Beta-Lactamase (assay with detergent); P00811; AmpC hydrolysis of nitrocefin, absorbance 480 nm, 0.01% Triton; Potency, µM (top dose mostly 114 µM), for inactives: at the highest dose activity change, negative = inhibition, actives largely listed as inhibitors; 370,000 tested, 0.041% active; AID 485294, 2010;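 also: 0% = no-compound wells and -100% = no-enzyme wells; nearly all actives have a fitted effect of over 25% in size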
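20 mM phosphate pH 7.0 + 0.01% (detergent screen) or 0.0001% Triton X-100; 5.3 nM AmpC reagent; cpd preinc 15 min RT; nitrocefin (800 uM stock) to start; A480 q20 s × 4 min; Activity was normalised to no-enzyme and no-compound control wells.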
NS1 inh = qHTS Assay for Inhibitors of Influenza NS1 Protein Function | Potency, µM (top dose mostly 46.1 µM), without a hit: top-dose activity, positive = more growth | 270,000 tested, 0.4% active; calls by dose curve; also: actives are rising curves; nearly all actives have a fitted effect of over 50% in size
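Read-out: OD600 growth recovery of NS1-expressing budding yeast. Cells grown overnight at 30C in -URA glucose medium, washed, resuspended and diluted 1:100 in 2% galactose assay medium, pH 6.0. Same strain lacking NS1 served as positive control.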
The depositor's hits bear a star; ? = inconclusive; nt = not tested or not shown; ! = not confirmed by another sample; [ ] = remark or other dose. Hits are enriched below; roughly 0.99% of the tested compounds scored in any of these assays. Unless noted, calls follow the shape of the dose curve; as a rule, active = well fitted curve in the direction sought with a large enough effect; inconclusive = small, poorly fitted or top-dose-only effect, or another doubt; inactive = no such curve, though single readings can be large; an effect the other way counts as inactive or inconclusive. Potency is read from the fitted curve at half-maximal effect.

SMILES | SARS PLpro yeast | AMA1-RON2 inh | AmpC inh no detg | AmpC inh detg | NS1 inh
C=CCOc1ccc(C2NC(=S)NC(c3ccccc3)=C2C(C)=O)cc1OC (stereo not given) | -1% | -17% | -6%[2.29 µM] | 1% | 2%
CCOc1ccc2c(c1)-c1c(ssc1=S)C(C)(C)N2C | -15% | 10µM* | -31% | -1% | -15%
Cc1nnc(SCc2nnc(-c3ccc(Cl)cc3)o2)n1-c1ccccc1 | -6% | 0% | 27% | -2% | -12%
CC1Oc2cc3c(-c4c(O)cc(O)c5c(O)c6c(cc45)OC(C)C(C)C6=O)c(O)cc(O)c3c(O)c2C(=O)C1C (stereo not given) | 2% | -15% | 22µM* | ? | 18%
O=C1c2c(O)ccc(O)c2C(=O)c2c(NCCNCCO)ccc(NCCNCCO)c21 | nt | 10µM* | 29% | -22% | -44%
COc1ccc(NC(=O)c2sc3nc4n(c(=O)c3c2C)CCC4)c(OC)c1 | nt | nt | nt | -9% | nt
CCOC(=O)c1ccc(NC(=O)c2c(NCc3cccc(OC)c3OC)sc3c2CCC3)cc1 | nt | nt | nt | 5% | nt
O=C(CCCCCn1c(=O)c2sccc2n(CC(=O)Nc2cccc(Cl)c2)c1=O)NCc1ccc2c(c1)OCO2 | nt | nt | nt | 1% | nt
CN(C)c1ccc(/C=C2/C(=O)NC(=O)N(CCc3ccc(F)cc3)C2=O)cc1 | -9% | -8% | -45% | -9% | -16%
CCC(=O)NC(=S)Nc1ccc(S(=O)(=O)NC2CCCCC2)cc1 | 7% | -3% | 13µM* | 10% | -14%
Cc1cccc(CNC(=O)Cc2ccc(NC(=O)N3CCCCc4ccccc43)cc2)c1 | nt | nt | nt | 1% | nt
Cc1ccc(OCCn2c(NC(=O)c3ccco3)nc3ccccc32)cc1 | -4% | 97% | 20µM* | 9% | -7%
COc1ccc(-c2cc(=Nc3c(C)n(C)n(-c4ccccc4)c3=O)c3ccccc3o2)cc1 | -7% | -2% | -8% | 9% | nt
c1ccc(Cc2nnc3n2CCCCC3)cc1 | -2% | 1% | -15% | -1% | 5%
Cc1cccc(NC(=O)c2sc(-n3nc(C)c(CCC(C)C)c3C)nc2C)c1 | nt | nt | nt | 14% | nt
Cc1ccc(O)c(C(CC(=O)NCC2(c3ccccc3)CCCC2)c2ccccc2)c1 (stereo not given) | nt | nt | nt | 6% | nt
CC(C)c1ccccc1NC(=O)COC(=O)CCN1C(=O)/C(=C\C=C\c2ccccc2)SC1=S | 9% | -16% | -37% | -13% | 18%
Cc1ccn2cc(CNC(=O)c3cccs3)nc2c1 | 2% | 0% | 3.5µM* | ? | -5%
COc1ccc(C(=O)Nc2ccccc2C(=O)OCc2cc(=O)n3c4c(sc3n2)CCCC4)cc1 | nt | nt | nt | -8% | nt
C=CCc1cccc(/C=N/NC(=O)C(C)Nc2cccc(C)c2)c1O (stereo not given) | ? | 63% | -7% | -1% | -21%
Cc1ccc(N=Nc2ccc3ccccc3c2O)cc1 | 3% | 2.8µM* | -2% | -8% | 30%
CC(C)CCNC(=O)c1cn(C)c2ccc(S(=O)(=O)N3CCOCC3)cc2c1=O | nt | nt | nt | 4% | nt
Cc1cc(-c2ccc(N=Nc3c(S(=O)(=O)O)cc4cc(S(=O)(=O)O)cc(N)c4c3O)c(C)c2)ccc1N=Nc1c(S(=O)(=O)O)cc2cc(S(=O)(=O)O)cc(N)c2c1O | 1% | nt | -52% | 13µM* | nt
Cc1ccc2cc(C#N)c(N3CCN(C)CC3)nc2c1 | -1% | 1% | -15% | -2% | 0%
COCCCNC(=O)CS(=O)(=O)Cc1nc(-c2cccc(OC)c2)oc1C | 1% | -5% | 9% | -15% | 6%
SMILES | SARS PLpro yeast | AMA1-RON2 inh | AmpC inh no detg | AmpC inh detg | NS1 inh
CCOC(=O)c1c(NC(=O)c2cc(=O)c3c(C)cc(C)cc3o2)sc2c1CCC2 | nt | nt | nt | 10% | nt
CC(C)OCCCNC1=C(Cl)C(=O)c2ccccc2C1=O | 0% | 20µM* | -1% | -1% | -6%
O=C(c1ccco1)N1CCN(c2ncnc3c2[nH]c2ccc(Cl)cc23)CC1 | ? | nt | -29% | -15% | 2.2µM*
Cc1[nH]n(-c2ncc(-c3ccccc3)s2)c(=O)c1C(c1ccc(Cl)cc1)C(C#N)C#N (stereo not given) | -18% | 8% | 32µM* | -12% | ?
O=C(Nc1ccccc1Cl)c1ccc2c(=O)n3c(nc2c1)CCC3 | -3% | -6% | -15% | 4% | nt
CCOc1ccc2ccccc2c1C(=O)N[C@@H]1C(=O)N2[C@@H]1SC(C)(C)[C@@H]2C(=O)O | 0% | 14% | 5.6µM*! | 5µM* | 13%
N#Cc1c(Cl)nsc1NN | -14% | -28% | 1.4µM* | -3% | nt
Oc1ccc2ccccc2c1N=Nc1ccc(F)cc1 | -1% | 1.4µM* | -21% | -13% | ?
Cc1cc(/C=C2\SC(=S)NC2=O)c(C)n1-c1cccc(O)c1 | -7% | 61% | 18µM* | 6% | -4%
CCOC(=O)C(C)Sc1ncc(OC)c(=O)[nH]1 (stereo not given) | 0% | -7% | 0.16µM* | -2% | -5%
O=C(O)c1cccc(CN2CCCCC2)c1 | nt | nt | nt | nt | 1%
COc1ccc(C)cc1NC(=O)N(Cc1ccc(C)o1)C1CCN(C(C)=O)CC1 | nt | nt | nt | 12% | nt
CCOC(=O)c1ccc(NC(=O)N2CCOc3ccccc32)cc1 | nt | nt | nt | 22% | nt
Oc1ccc(C[C@H]2NCCc3cc(O)c(O)cc32)cc1O | -3% | 2.5µM* | -22% | 0% | 6%
COc1ccc2[nH]cc(CCn3ccc(O)c(C/C=C/c4ccccc4)c3=O)c2c1 | 0% | ? | 16µM* | 0% | ?
CCOc1ccc(CCNC(=O)c2cc3c(-c4ccccc4F)nn(C)c3s2)cc1OCC | nt | nt | nt | 2% | nt
CCCCn1c(CNC(=O)CCC)nc2ccccc21 | -5% | -4% | 7.1µM* | -12% | -7%
CCC(=O)Nc1ccc(Cl)c(NC(=O)c2cccnc2)c1 | 7% | -5% | -17% | -14% | 1%
C[C@@H]1Cc2c(O)c(O)cc(O)c2C(=O)O1 | -1% | ? | -3% | -5% | -1%
CC1(C)CC(=O)c2cc(C(=O)Nc3ccc(Br)cc3)c(=O)n(-c3ccc(Cl)cc3)c2C1 | nt | nt | nt | 13% | nt
CC1(C)Nc2ccc(O)cc2-c2c1ssc2=S | 8% | ? | -30% | -11% | -11%
COc1ccc(COc2ccsc2C(=O)Nc2ccc(Cl)cc2)cc1 | -5% | -1% | 0.35µM* | 0% | 3%
CN(C)C(CNc1ccc(C(F)(F)F)cc1[N+](=O)[O-])c1ccccc1 (stereo not given) | 2% | 14µM* | 23% | -5% | 0%
O=S(=O)(NCc1cn2ccsc2n1)c1ccc(Oc2ccccc2)cc1 | 3% | -7% | 4µM* | 0% | -4%
CCCN1C(=O)/C(=C2/C=Cc3ccccc3N2CC)SC1=S | -13% | 3.2µM* | -21% | 3% | nt
O=[N+]([O-])c1ccc(Cl)c(/C=N/n2c(COc3ccccc3)n[nH]c2=S)c1 | -8% | 62% | -19% | ? | 0%
Cc1nc(C#N)c(N/N=C/c2c(F)cccc2Cl)o1 | 11µM* | 108% | -28% | 0% | -33%
